Results as given in PubChem BioAssay (EPA / NIEHS).
Records with an inconclusive call do not appear. Activity calls are given as the source filed them. The calls were made as follows, unless noted: active = hit-call score of the fitted dose curve at least 0.9, where 1 is the maximum; inactive = score below 0.9.

Assays:
[1] = read-out: Macrophage colony-stimulating factor (MCSF), CSF1 (gene 1435); test: BSK_LPS_MCSF: BioMAP Diversity Plus: LPS Assay for Macrophage colony-stimulating factor (MCSF) Biomarker Activity (AID 2283083); settings: primary human HUVEC with PBMC; actives raise or lower the signal
Summary of the method: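 Bidirectional fit versus DMSO of ELISA-measured M-CSF in co-cultured human umbilical vein endothelial cells and PBMC, sampled 24 h after dosing.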

[2] = read-out: Tissue Factor, F3 (gene 2152); test: BSK_LPS_TissueFactor: BioMAP Diversity Plus: LPS Assay for Tissue Factor Biomarker Activity (AID 2283084); settings: primary human HUVEC with PBMC; actives raise or lower the signal
Summary of the method: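 Read-out: CD142 ELISA, 24 h. System: LPS-driven human endothelial/PBMC co-culture. Analysis: up- or down-signal fitted against DMSO.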

[3] = read-out: Tumor necrosis factor (Homo sapiens) (UniProt P01375); test: BSK_LPS_TNFa: BioMAP Diversity Plus: LPS Assay for Tumour Necrosis Factor alpha (TNFa) Biomarker Activity (AID 2283085); settings: primary human HUVEC with PBMC; actives raise or lower the signal
Summary of the method: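 Human umbilical vein endothelial cells co-cultured with PBMC and stimulated with LPS. TNFa was measured by ELISA 24 h after chemical dosing, fitted bidirectionally relative to DMSO.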

[4] = read-out: Vascular cell adhesion molecule 1 (VCAM1), VCAM1 (gene 7412); test: BSK_LPS_VCAM1: BioMAP Diversity Plus: LPS Assay for Vascular cell adhesion molecule 1 (VCAM1) Biomarker Activity (AID 2283086); settings: primary human HUVEC with PBMC; actives raise or lower the signal
Summary of the method: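 Human umbilical vein endothelial cells co-cultured with PBMC and stimulated with LPS; VCAM-1 measured by ELISA 24 h after dosing. Bidirectional curve fitting against DMSO baseline; cytotoxicity tracked in parallel by SRB total-protein staining.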

[5] = read-out: CD38, CD38 (gene 952); test: BSK_SAg_CD38: BioMAP Diversity Plus: SAg Assay for CD38 Biomarker Activity (AID 2283087); settings: primary human HUVEC with PBMC; actives raise or lower the signal
Summary of the method: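 Human HUVEC plus PBMC co-culture stimulated with superantigen; CD38 measured by ELISA 24 h after chemical dosing. Fluorescence read-out, bidirectional fit against DMSO; cytotoxicity tracked in parallel by SRB and Alamar Blue.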

[6] = read-out: CD40, CD40 (gene 958); test: BSK_SAg_CD40: BioMAP Diversity Plus: SAg Assay for CD40 Biomarker Activity (AID 2283088); settings: primary human HUVEC with PBMC; actives raise or lower the signal
Summary of the method: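 Endpoint derived by fitting increases or decreases versus DMSO controls. CD40 is detected by fluorescence ELISA in a human vascular co-culture of endothelium and PBMC at 24 h.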

[7] = read-out: CD69, CD69 (gene 969); test: BSK_SAg_CD69: BioMAP Diversity Plus: SAg Assay for CD69 Biomarker Activity (AID 2283089); settings: primary human HUVEC with PBMC; actives raise or lower the signal
Summary of the method: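 Values derive from bidirectional fitting relative to DMSO vehicle. Cells: umbilical vein endothelium plus peripheral blood mononuclear cells, treated 24 h before fluorescent ELISA for CD69.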

[8] = read-out: Monocyte Chemoattractant Protein-1 (MCP1), CCL2 (gene 6347); test: BSK_SAg_MCP1: BioMAP Diversity Plus: SAg Assay for Monocyte Chemoattractant Protein-1 (MCP1) Biomarker Activity (AID 2283090); settings: primary human HUVEC with PBMC; actives raise or lower the signal
Summary of the method: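 MCP-1 levels in the endothelial–PBMC SAg co-culture were quantified by ELISA at 24 h post-dosing; both increases and decreases versus DMSO scored. Cytotoxicity monitored by SRB total protein in parallel cultures.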

[9] = read-out: Monokine induced gamma interferon (MIG), CXCL9 (gene 4283); test: BSK_SAg_MIG: BioMAP Diversity Plus: SAg Assay for Monokine induced gamma interferon (MIG) Biomarker Activity (AID 2283092); settings: primary human HUVEC with PBMC; actives raise or lower the signal
Summary of the method: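 Values reflect bidirectional fitting of ELISA-measured MIG against DMSO vehicle, taken 24 h after dosing of a co-culture of human umbilical vein endothelial cells and peripheral blood mononuclear cells.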

[10] = BSK_SAg_PBMCCytotoxicity: PBMC Cytotoxicity Assessment in the BioMAP Diversity Plus: SAg Assay (AID 2283093); settings: primary human HUVEC with PBMC;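 also: PBMC viability measured as Alamar Blue reduction fluorescence at 546/580 nm; fitted both ways against DMSO so a hit may be loss or gain of signal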
Summary of the method: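 Compound added to 75,000 PBMC/well for 1 h; SEB and TSST-1 then added at 20 ng/mL final each; 90 h incubation; Alamar Blue 6 h; read 546/580 nm ex/em. Activity fitted bidirectionally relative to DMSO baseline.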

[11] = read-out: Interleukin-8 (IL8), CXCL8 (gene 3576); test: BSK_SAg_IL8: BioMAP Diversity Plus: SAg Assay for Interleukin-8 (IL8) Biomarker Activity (AID 2283094); settings: primary human HUVEC with PBMC; actives raise or lower the signal
Summary of the method: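 Human umbilical vein endothelial cells co-cultured with PBMC, stimulated with superantigen; IL-8 measured by ELISA 24 h after chemical dosing. Bidirectional fitting versus DMSO; SRB staining in parallel cultures tracks cytotoxicity.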

[12] = BSK_SAg_SRB: Viability Assessment in the BioMAP Diversity Plus: SAg Assay (AID 2283096); settings: primary human HUVEC with PBMC;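 also: cells read one day after compound addition; hits may be either gain or loss of signal compared with DMSO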
Summary of the method: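 Total protein by sulforhodamine B staining, 24 h after dosing, in HUVEC–PBMC co-culture; DMSO-referenced bidirectional fitting.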

[13] = BSK_SAg_Proliferation: Cell Proliferation Assessment in the BioMAP Diversity Plus: SAg Assay (AID 2283095); settings: primary human HUVEC with PBMC
Summary of the method: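 Human umbilical vein endothelial cells co-cultured with PBMC; sulforhodamine B total-protein staining (0.1% SRB after 10% TCA fixation, absorbance 560 nm) at 96 h in sub-confluent culture. Fitted bidirectionally against DMSO.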

[14] = target: human CYP19A1, CYP19A1 (gene 1588) (UniProt P11511); test: NVS_ADME_hCYP19A1: NovaScreen (NVS) CYP450-related Enzyme Activity (ADME) Assay for human CYP19A1 (AID 2283098; active = hit-call score of the fitted dose curve at least 0.9, where 1 is the maximum)
Chain of human CYP19A1, CYP19A1 (gene 1588) (P11511 whole entry, looked up): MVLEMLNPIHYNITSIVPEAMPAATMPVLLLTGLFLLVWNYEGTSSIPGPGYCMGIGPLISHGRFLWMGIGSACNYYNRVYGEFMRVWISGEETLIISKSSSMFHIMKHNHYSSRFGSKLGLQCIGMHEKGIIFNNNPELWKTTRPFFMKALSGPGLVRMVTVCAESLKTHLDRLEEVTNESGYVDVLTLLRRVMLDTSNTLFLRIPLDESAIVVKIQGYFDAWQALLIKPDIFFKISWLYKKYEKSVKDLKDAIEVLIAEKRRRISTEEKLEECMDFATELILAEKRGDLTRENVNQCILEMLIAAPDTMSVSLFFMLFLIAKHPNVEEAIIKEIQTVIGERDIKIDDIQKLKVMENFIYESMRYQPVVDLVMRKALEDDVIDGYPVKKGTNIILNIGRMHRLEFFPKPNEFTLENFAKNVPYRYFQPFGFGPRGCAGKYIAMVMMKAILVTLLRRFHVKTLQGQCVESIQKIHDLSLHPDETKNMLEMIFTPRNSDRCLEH
Summary of the method: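 Biochem, cell-free; recombinant enzyme + specific substrate; fluorescence intensity at 0.5 h post-dose; 10 uM duplicate primary, conc. series for actives; acetonitrile = negative control/baseline; positive and negative controls on every plate.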

[15] = target: human CYP2B6, CYP2B6 (gene 1555) (UniProt P20813); test: NVS_ADME_hCYP2B6: NovaScreen (NVS) CYP450-related Enzyme Activity (ADME) Assay for human CYP2B6 (AID 2283101; active = hit-call score of the fitted dose curve at least 0.9, where 1 is the maximum)
Chain of human CYP2B6, CYP2B6 (gene 1555) (P20813 whole entry, looked up): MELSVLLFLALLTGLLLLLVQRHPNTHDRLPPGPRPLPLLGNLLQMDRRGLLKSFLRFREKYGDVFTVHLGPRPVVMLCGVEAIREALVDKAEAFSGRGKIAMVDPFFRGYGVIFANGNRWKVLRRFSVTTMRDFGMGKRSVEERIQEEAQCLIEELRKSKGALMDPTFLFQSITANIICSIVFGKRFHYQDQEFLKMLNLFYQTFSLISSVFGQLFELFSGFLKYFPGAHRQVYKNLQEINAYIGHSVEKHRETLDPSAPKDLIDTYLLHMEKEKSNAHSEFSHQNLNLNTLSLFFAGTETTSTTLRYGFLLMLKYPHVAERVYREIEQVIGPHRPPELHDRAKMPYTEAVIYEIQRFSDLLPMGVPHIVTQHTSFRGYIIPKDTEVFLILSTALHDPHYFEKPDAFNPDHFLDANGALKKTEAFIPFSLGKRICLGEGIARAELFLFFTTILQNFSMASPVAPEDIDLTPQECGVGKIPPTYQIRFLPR
Summary of the method: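 Compounds were first screened in duplicate at 10 uM against recombinant enzyme, with the fluorescent product measured after 1 hour. Active compounds were retested over a concentration series. Loss of fluorescence versus acetonitrile control was scored as reduced enzyme activity.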

[16] = read-out: E-selectin (Homo sapiens) (UniProt P16581); test: BSK_SAg_Eselectin: BioMAP Diversity Plus: SAg Assay for Eselectin Biomarker Activity (AID 2283091); settings: primary human HUVEC with PBMC; actives raise or lower the signal
Summary of the method: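 Endpoint values derive from bidirectional fitting relative to DMSO, using ELISA-measured E-selectin in a human vascular co-culture (umbilical vein endothelium plus PBMC) sampled 24 h after dosing.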

Chain of Tumor necrosis factor (Homo sapiens) (P01375 whole entry, looked up): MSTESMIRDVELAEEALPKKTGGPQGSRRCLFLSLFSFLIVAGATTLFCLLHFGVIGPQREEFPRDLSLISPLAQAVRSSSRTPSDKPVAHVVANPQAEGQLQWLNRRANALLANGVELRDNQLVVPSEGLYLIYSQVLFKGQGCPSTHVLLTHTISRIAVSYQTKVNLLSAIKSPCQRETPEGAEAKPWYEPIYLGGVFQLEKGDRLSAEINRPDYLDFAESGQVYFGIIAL
Chain of E-selectin (Homo sapiens) (P16581 whole entry, looked up): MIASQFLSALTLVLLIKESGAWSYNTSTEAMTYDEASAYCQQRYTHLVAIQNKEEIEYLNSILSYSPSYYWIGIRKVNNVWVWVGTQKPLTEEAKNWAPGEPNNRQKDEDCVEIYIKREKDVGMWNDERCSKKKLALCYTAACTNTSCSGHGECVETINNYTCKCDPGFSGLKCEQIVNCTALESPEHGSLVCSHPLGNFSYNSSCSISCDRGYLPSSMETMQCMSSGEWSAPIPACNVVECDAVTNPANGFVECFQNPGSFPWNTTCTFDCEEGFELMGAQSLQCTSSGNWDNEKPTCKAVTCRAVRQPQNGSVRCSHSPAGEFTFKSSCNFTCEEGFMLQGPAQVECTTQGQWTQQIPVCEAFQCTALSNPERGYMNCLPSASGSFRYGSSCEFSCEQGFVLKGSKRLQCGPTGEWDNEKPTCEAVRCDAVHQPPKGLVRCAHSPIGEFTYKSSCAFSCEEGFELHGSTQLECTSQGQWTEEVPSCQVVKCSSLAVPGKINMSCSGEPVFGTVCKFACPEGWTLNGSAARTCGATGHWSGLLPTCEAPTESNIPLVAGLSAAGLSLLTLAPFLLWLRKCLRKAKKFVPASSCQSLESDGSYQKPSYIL

O=S(=O)(O)C(F)(F)C(F)(F)C(F)(F)C(F)(F)F
outcome [1]: inactive
outcome [2]: inactive
outcome [3]: inactive
outcome [4]: inactive
outcome [5]: inactive
outcome [6]: inactive
outcome [7]: inactive
outcome [8]: inactive
outcome [9]: inactive
outcome [10]: inactive
outcome [11]: inactive
outcome [12]: inactive

C[C@]12CCC(=O)C=C1CC[C@@H]1[C@@H]2CC[C@@]2(C)[C@H]1CC[C@]2(C)O
outcome [1]: inactive
outcome [2]: inactive
outcome [3]: inactive
outcome [4]: inactive
outcome [5]: inactive
outcome [6]: inactive
outcome [7]: inactive
outcome [8]: inactive
outcome [9]: inactive
outcome [10]: inactive
outcome [11]: inactive
outcome [12]: inactive

ClC1=C(Cl)[C@]2(Cl)[C@@H]3[C@@H](Cl)[C@H]4O[C@H]4[C@@H]3C1(Cl)C2(Cl)Cl
outcome [1]: inactive
outcome [2]: inactive
AC50 [3]: 2.42 µM (active)
outcome [4]: inactive
AC50 [5]: 8.15 µM (active)
AC50 [6]: 11.6 µM (active)
outcome [7]: inactive
outcome [8]: inactive
outcome [9]: inactive
outcome [10]: inactive
outcome [11]: inactive
AC50 [13]: 14.7 µM (active)
AC50 [12]: 10.6 µM (active)
outcome [14]: inactive
AC50 [15]: 7.84 µM (active)

Cc1ccc(O)c(C)c1
outcome [1]: inactive
outcome [2]: inactive
outcome [3]: inactive
AC50 [4]: 4.7 µM (active)
outcome [5]: inactive
outcome [6]: inactive
outcome [7]: inactive
outcome [8]: inactive
outcome [16]: inactive
outcome [9]: inactive
outcome [10]: inactive
outcome [11]: inactive
outcome [13]: inactive
outcome [12]: inactive

Cc1cc(O)ccc1Cl
outcome [1]: inactive
outcome [2]: inactive
outcome [3]: inactive
outcome [4]: inactive
outcome [5]: inactive
outcome [6]: inactive
outcome [7]: inactive
outcome [8]: inactive
outcome [9]: inactive
outcome [10]: inactive
outcome [11]: inactive
outcome [13]: inactive
outcome [12]: inactive

O=C(NC(=O)c1cc(F)c(F)cc1Cl)Nc1cc(F)ccc1N1CCC(C(=O)O)CC1
outcome [1]: inactive
outcome [2]: inactive
AC50 [3]: 10 µM (active)
outcome [4]: inactive
outcome [5]: inactive
outcome [6]: inactive
outcome [7]: inactive
outcome [8]: inactive
outcome [9]: inactive
outcome [10]: inactive
outcome [11]: inactive
outcome [12]: inactive

Nn1cnnc1
outcome [1]: inactive
outcome [2]: inactive
outcome [3]: inactive
outcome [4]: inactive
outcome [5]: inactive
outcome [6]: inactive
outcome [7]: inactive
outcome [8]: inactive
outcome [16]: inactive
outcome [9]: inactive
outcome [10]: inactive
outcome [11]: inactive
outcome [12]: inactive
